# Data published in the supplement of paper PMC9950053.
# Counter-ions that a name gives are not always drawn.
# System: Danio rerio larvae (5 dpf)
# Assay: excitability (activity period 17 minus period 16, 1-s interval sound) minus DMSO control (percentage points); higher = more acoustic excitability than DMSO larvae
# Details: 10 µM; exposure time: 3 h pre-incubation + 3 h imaging
# Procedure: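 Wild-type 5 dpf zebrafish larvae (n=48 per drug, 96-well plates, 28.5 °C) were exposed to Tocris FDA-approved library compounds at 10 µM (0.1% DMSO) for 3 h before and 3 h during imaging. Images were taken every 6 s during visual (moving coloured lines) and acoustic stimuli, and larvae were tracked with the DeepLabCut-based Z-LaP Tracker. Each behavioural measure is the treated-group mean minus the DMSO vehicle control mean (n=844), in percentage points. This mapping covers compounds with 4-character plate codes.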
row,SMILES,excitability
1,O=C(O)c1cc(/N=N/c2ccc(S(=O)(=O)Nc3ccccn3)cc2)ccc1O [Sulfasalazine],0.715
2,Cc1cccc(CN2CCN(C(c3ccccc3)c3ccc(Cl)cc3)CC2)c1 (stereo not given) [Meclizine dihydrochloride],8.17
3,Cc1cn([C@H]2C=C[C@@H](CO)O2)c(=O)[nH]c1=O [Stavudine],1.32
4,COc1cc2nc(N3CCN(C(=O)C4COc5ccccc5O4)CC3)nc(N)c2cc1OC (stereo not given) [Doxazosin mesylate],21.8
5,C[C@H]1C[C@@H]2[C@H]([C@@H](O)C[C@@]3(C)[C@H]2CC[C@]3(O)C(=O)CO)[C@@]2(C)C=CC(=O)C=C12 [Methylprednisolone],1.52
6,COc1c(C)c2c(c(O)c1C/C=C(\C)CCC(=O)O)C(=O)OC2 [Mycophenolic acid],1.48
7,CN(CCOc1ccc(CC2SC(=O)NC2=O)cc1)c1ccccn1 (stereo not given) [Rosiglitazone],17.9
8,CCCCc1nc(Cl)c(CO)n1Cc1ccc(-c2ccccc2-c2nnn[nH]2)cc1 [Losartan potassium],6.79
9,CC(=O)S[C@@H]1CC2=CC(=O)CC[C@]2(C)[C@H]2CC[C@@]3(C)[C@@H](CC[C@@]34CCC(=O)O4)[C@H]12 [Spironolactone],3.91
10,Nc1nc2c(ncn2COCCO)c(=O)[nH]1 [Acyclovir],3.35
11,CCOc1nc2cccc(C(=O)O)c2n1Cc1ccc(-c2ccccc2-c2nnn[nH]2)cc1 [Candesartan],-3.55
12,Cc1ccc(-c2cc(C(F)(F)F)nn2-c2ccc(S(N)(=O)=O)cc2)cc1 [Celecoxib],4.91
13,CN1CCC[C@@H]1CCO[C@](C)(c1ccccc1)c1ccc(Cl)cc1 [Clemastine fumarate],12.9
14,CN(C)CCc1c[nH]c2ccc(Cn3cncn3)cc12 [Rizatriptan benzoate],-0.877
15,Cn1cnc([N+](=O)[O-])c1Sc1ncnc2[nH]cnc12 [Azathioprine],0.781
16,Cc1cc(C2CCCCC2)n(O)c(=O)c1 [Ciclopirox],5.61
17,CC(C)c1nc(CN(C)C(=O)N[C@H](C(=O)N[C@@H](Cc2ccccc2)C[C@H](O)[C@H](Cc2ccccc2)NC(=O)OCc2cncs2)C(C)C)cs1 [Ritonavir],8.43
18,CC(=O)O[C@H]1C(=O)[C@@]2(C)[C@H]([C@H](OC(=O)c3ccccc3)[C@]3(O)C[C@H](OC(=O)[C@H](O)[C@@H](NC(=O)c4ccccc4)c4ccccc4)C(C)=C1C3(C)C)[C@]1(OC(C)=O)CO[C@@H]1C[C@@H]2O [Taxol],2.27
19,Nc1nc(Cl)nc2c1ncn2[C@@H]1O[C@H](CO)[C@@H](O)[C@@H]1F [Clofarabine],4.52
20,CC(C)c1nc(N(C)S(C)(=O)=O)nc(-c2ccc(F)cc2)c1/C=C/[C@@H](O)C[C@@H](O)CC(=O)O [Rosuvastatin calcium],-2.24

row,SMILES,excitability
1,CCCCCCCCc1ccc(CCC(N)(CO)CO)cc1,14.6
2,O=C(O)CCCc1ccccc1 [Sodium 4-Phenylbutyrate],2.71
3,N#Cc1ccc(C(c2ccc(C#N)cc2)n2cncn2)cc1 [Letrozole],0.318
4,CN(CCOc1ccc(NS(C)(=O)=O)cc1)CCc1ccc(NS(C)(=O)=O)cc1 [Dofetilide],6.73
5,O=C(NCC1CCCCN1)c1cc(OCC(F)(F)F)ccc1OCC(F)(F)F (stereo not given) [Flecainide acetate],6.31
6,Cc1nc(Nc2ncc(C(=O)Nc3c(C)cccc3Cl)s2)cc(N2CCN(CCO)CC2)n1 [Dasatinib],17.4
7,CCCCC1=NC2(CCCC2)C(=O)N1Cc1ccc(-c2ccccc2-c2nnn[nH]2)cc1 [Irbesartan],-0.258
8,CC1(C)O[C@@H]2[C@@H](CO[C@@]3(COS(N)(=O)=O)OC(C)(C)O[C@@H]23)O1 [Topiramate],2
9,CCc1c2c(nc3ccc(OC(=O)N4CCC(N5CCCCC5)CC4)cc13)-c1cc3c(c(=O)n1C2)COC(=O)[C@]3(O)CC,8.99
10,CC(CCc1ccc(O)cc1)NCCc1ccc(O)c(O)c1 (stereo not given) [Dobutamine hydrochloride],9.03
11,O=C(O[C@@H]1C[C@@H]2C[C@H]3C[C@H](C1)N2CC3=O)c1c[nH]c2ccccc12 [Dolasetron mesylate],10.3
12,COc1ccc([C@@H]2Sc3ccccc3N(CCN(C)C)C(=O)[C@@H]2OC(C)=O)cc1 [Diltiazem hydrochloride],1.06
13,Nc1ccn([C@@H]2O[C@H](CO)[C@@H](O)C2(F)F)c(=O)n1 [Gemcitabine hydrochloride],1.87
14,N[C@@H]1[C@H]2CN(c3nc4c(cc3F)c(=O)c(C(=O)O)cn4-c3ccc(F)cc3F)C[C@@H]12 [Trovafloxacin mesylate],12.2
15,CCCN(CCc1cccs1)[C@H]1CCc2c(O)cccc2C1 [Rotigotine hydrochloride],13.6
16,CCN(CC)CCNC(=O)c1c(C)[nH]c(/C=C2\C(=O)Nc3ccc(F)cc32)c1C [Sunitinib malate],15.8
17,CC(C)CN(C[C@@H](O)[C@H](Cc1ccccc1)NC(=O)O[C@H]1CO[C@H]2OCC[C@H]21)S(=O)(=O)c1ccc(N)cc1 [Darunavir],-0.913
18,CO[C@H]1/C=C/O[C@@]2(C)Oc3c(C)c(O)c4c(O)c(c5c(nc6cc(C)ccn65)c4c3C2=O)NC(=O)/C(C)=C\C=C\[C@H](C)[C@H](O)[C@@H](C)[C@@H](O)[C@@H](C)[C@H](OC(C)=O)[C@@H]1C [Rifaximin],5.77
19,Nc1nc2[nH]cc(CCc3ccc(C(=O)N[C@@H](CCC(=O)O)C(=O)O)cc3)c2c(=O)[nH]1 [Pemetrexed],2.33
20,CN/C(=N\CCSCc1nc[nH]c1C)NC#N [Cimetidine],-2.33
